The source of these data is the supplement of paper PMC11172423.

Structures are written as SMILES.

The experiment concerns Madurella mycetomatis MM55. In words: growth relative to untreated control; higher = less inhibition, active = 20 or less. The note with it: 25 µM. An outline of the steps:
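Growth was expressed as metabolic activity relative to the untreated growth control, with both corrected using a blank of medium plus dye. Hyphal fragments of M. mycetomatis MM55 or F. senegalensis CBS197.79 were suspended to 68–72% transmission at 660 nm in colourless RPMI 1640 containing L-glutamine and MOPS. In 96-well plates they were exposed to compound at 100 or 25 µM for 7 days at 37 °C, and viability was read with MTS (2 h, 490 nm) or resazurin (600 nm).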
Take `CCN1CCC(c2cc(C)c3nc(-c4cc5c(C)nc(C)cn5n4)cc(=O)n3c2)CC1`: the growth is 80.2% (inactive). Take `CC(C)C[C@H](NC(=O)[C@H](Cc1ccccc1)NC(=O)c1cnccn1)B(O)O`: the growth is 113% (inactive).

On to `NC(=O)c1ncn([C@@H]2O[C@H](CO)[C@@H](O)[C@H]2O)n1`, for which the growth was 87.9% (inactive).

`CCN(CC)CCNc1nc(Nc2cccc(OC)c2)c2cnn(-c3ccccc3)c2n1`: the growth was 5.18% (active).

With `CS(=O)(=O)c1ccc(-c2cnn3c2NC(c2cccc(S(=O)(=O)C4CC4)c2)CC3)cc1` (stereo unspecified), the growth was 97.1% (inactive). On to `COc1cccc2c1CCCC2CCCN1CCN(C2CCCCC2)CC1` (stereo unspecified), for which the growth was 75.4% (inactive). With `Cc1cccnc1-c1noc(-c2ccccc2)n1`, the growth was 49.2% (inactive). The figure for `Cn1nc(C(=O)Nc2ccc(F)c(Cl)c2)c2c1-c1ccccc1S(=O)(=O)C2` is 86.8% (inactive); for `Nc1nc(S)c2[nH]cnc2n1` it is 71.8% (inactive); for `CN(C)CCCN1C(=O)c2[nH]nc(-c3ccc(Cl)cc3O)c2C1c1ccc(Cl)cc1` (stereo unspecified) it is 68% (inactive). As for `COc1ccc(-c2nn3c(-c4ccco4)nnc3s2)cc1OC`, the growth was 97% (inactive).

On to `C[C@@H]1CS/C(=N\NC(=O)C(=O)[C@@H](NC(=O)C2CCCCCC2)C2CCOCC2)N1C`, for which the growth was 88.8% (inactive).

For the compound `O=C(Nc1ncccc1O)c1ccc(S(=O)(=O)NCCc2cccs2)cc1`, the growth is 128% (inactive). `C[C@@H](c1nc(-c2ccc(C#N)cc2)cs1)[C@](O)(Cn1cncn1)c1ccc(F)cc1F`: the growth was 3.04% (active). For `CCSc1ccc2c(c1)N(CCCN1CCN(C)CC1)c1ccccc1S2`, the growth was 3.68% (active).

`Cc1cccnc1Nc1cn2cc(-c3cccc(OCC(F)(F)F)n3)ccc2n1`: the growth is 119% (inactive). With `Cc1cc2c(cc1Cl)N(C(=O)Nc1cc(F)cc(-c3cncnc3)c1)CC2`, the growth was 106% (inactive). As for `Cc1cccnc1Nc1cn2cc(-c3ccnc(OC(C)C)n3)ccc2n1`, the growth was 36.1% (inactive). Consider `C[C@H](NC(=O)c1cc2c(F)cccc2[nH]1)c1ccccc1`, for which the growth was 20.7% (inactive).

Take `CCOC(=O)NCCOc1cnn(Cc2ccccc2)c(=O)c1`: the growth is 100% (inactive). Turning to `CC(C)(C)[S@@](=O)N1Cc2cc(C(=O)NCCc3ccncc3)nc(-c3cccc(-c4ccccc4)c3)c2[C@H]1CCO`, the growth is 67.6% (inactive). As to `CN(C)CCCN1c2ccccc2Sc2ccc(Cl)cc21`, the growth was 4.01% (active). On to `CC(C)Nc1ncc2nc(Nc3cc(F)cc(Cl)c3)n(C3CCNCC3)c2n1`, for which the growth is 91.1% (inactive).

Turning to `Oc1ccccc1CCNC1CCc2ccc(F)cc21` (stereo unspecified), the growth is 32.8% (inactive).

Regarding `Nc1nc(NC2CC2)c2ncn([C@H]3C=C[C@@H](CO)C3)c2n1`, the growth was 97% (inactive).

As to `CCCCc1nc(Cl)c(CO)n1Cc1ccc(-c2ccccc2-c2nn[nH]n2)cc1`, the growth is 103% (inactive). Take `C[C@H]1c2cccc(O)c2C(=O)C2=C(O)[C@]3(O)C(O)=C(C(N)=O)C(=O)[C@@H](N(C)C)[C@@H]3[C@@H](O)[C@@H]21`: the growth is 63.1% (inactive).

As for `CCC(CC)COC(=O)[C@H](C)NP(=O)(OC[C@H]1O[C@@](C#N)(c2ccc3c(N)ncnn23)[C@H](O)[C@@H]1O)Oc1ccccc1` (stereo partly specified), the growth is 95.1% (inactive). Take `COC(=O)N[C@H](C(=O)N1CCC[C@H]1c1ncc(-c2ccc(-c3ccc(-c4cnc([C@@H]5CCCN5C(=O)[C@@H](NC(=O)OC)C(C)C)[nH]4)cc3)cc2)[nH]1)C(C)C`: the growth is 82.5% (inactive). Take `CC(C)CC(NCCc1ccccc1O)c1ccccn1` (stereo unspecified): the growth was 41.8% (inactive). On to `CC(C)(C)c1nc(-c2cccc(NS(=O)(=O)c3c(F)cccc3F)c2F)c(-c2ccnc(N)n2)s1`, for which the growth is 103% (inactive). `COc1ccc2c(O[C@@H]3C[C@H]4C(=O)N[C@]5(C(=O)NS(=O)(=O)C6CC6)C[C@H]5/C=C\CCCCN(C)C(=O)[C@@H]4C3)cc(-c3nc(C(C)C)cs3)nc2c1C`: the growth is 87.1% (inactive). The figure for `CC[C@@H]([C@H](C)O)n1ncn(-c2ccc(N3CCN(c4ccc(OC[C@@H]5CO[C@@](Cn6cncn6)(c6ccc(F)cc6F)C5)cc4)CC3)cc2)c1=O` is 6.56% (active); for `CCN1C(=O)N(CCC(C)C)C2(CCN(Cc3cc(O)cc(Cl)c3)CC2)C1=O` it is 99.4% (inactive). The figure for `O=S(=O)(NCC1(O)CCOc2ccccc21)c1ccccc1F` (stereo unspecified) is 101% (inactive). With `CC[C@H](C)[C@H]1O[C@]2(CC[C@@H]1C)C[C@@H]1C[C@@H](C/C=C(\C)[C@@H](O[C@H]3C[C@H](OC)[C@@H](O[C@H]4C[C@H](OC)[C@@H](O)[C@H](C)O4)[C@H](C)O3)[C@@H](C)/C=C/C=C3\CO[C@@H]4[C@H](O)C(C)=C[C@@H](C(=O)O1)[C@]34O)O2`, the growth was 73.2% (inactive).
